# PubChem BioAssay AID504891 (National Center for Advancing Translational Sciences (NCATS), 2011)
# In all, about 390,000 compounds went through this assay and about 35 (0.009%) were called active. About 6% were inconclusive and are not listed. Calls come from the whole dose curve; as a rule, active = well fitted inhibition curve with a large enough effect in the polarisation, with a control signal flat (not every such curve was filed as active); inconclusive = small, poorly fitted or top-dose-only effect, or effect the other way, or a change in a side signal; inactive = no such curve, though single readings can be large or run the other way; the % refers to the polarisation. The sample as a whole holds a higher share of actives than the screen did.
# Biological target: Peptidyl-prolyl cis-trans isomerase NIMA-interacting 1 (Homo sapiens) (UniProt Q13526)
# Sequence (Q13526 whole entry, looked up): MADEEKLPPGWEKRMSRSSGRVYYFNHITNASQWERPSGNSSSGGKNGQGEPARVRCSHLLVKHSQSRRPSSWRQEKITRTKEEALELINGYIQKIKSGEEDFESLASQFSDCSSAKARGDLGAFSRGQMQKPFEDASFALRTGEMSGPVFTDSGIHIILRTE
# Assay: qHTS Assay to Find Inhibitors of Pin1
# Conditions: Pin1 FP peptide displacement, HiFluor488, 10 min; series mostly up to 115 µM; activity, negative = inhibition: at the top concentration
# Text: NIH Molecular Libraries Probe Production Network [MLPCN]
# NIH Chemical Genomics Center [NCGC]
# The unique chemical properties of Pro allow for the adoption of two completely distinct amide bond conformations (cis and trans). Peptidyl-prolyl cis/trans isomerases (PPIases) are evolutionary conserved enzymes that catalyze cis/trans isomerization of peptidyl-prolyl peptide bonds. Distinct from all other PPIases such as cyclophilins and FK506-binding proteins (FKBPs), Pin1 binds a subset of phos.Ser/Thr-Pro-containing proteins using its protein-targeting WW domain and isomerizes only specific phos.Ser/Thr-Pro bonds, which cannot be effectively catalyzed by other known PPIases.
# Pin1-catalyzed conformational regulation can control a spectrum of activities of many key regulators in diverse cellular processes such as cell growth, genotoxic and other stress responses, immune response, germ cell development, neuronal differentiation and survival. Pin1 has emerged as a novel molecular timer that modulates its multiple targets at various steps of a given cellular process to synergistically control the amplitude and duration of a cellular response or process. Importantly, Pin1 is tightly regulated by multiple levels and its deregulation has an important role in a growing number of pathological conditions, including cancer, Alzheimer's disease, aging, asthma and microbial infection, providing a potentially new therapeutic option.
# The goal of this screen is to find small-molecule inhibitors of Pin1 using a fluorescence polarization competition assay. A HiFluor-488-labeled peptide binds to the active site of Pin1 and can be displaced by compounds. Compounds were screened as a concentration-titration series that ranged from 57 uM to 0.7 nM.
# NCGC Assay Protocol Summary:
# Pin1 (0.6 uM) was dispensed into black, solid 1536-well plates at 2 uL/well in 10 mM HEPES (pH 7.5), 10 mM NaCl, 0.01% Tween20, 1 mM DTT, and 1% glycerol. Then, 23 nL of compounds or DMSO were delivered to each well using a pin tool. Two uL of Pin1-1b-HiFluor488 peptide (10 mM HEPES (pH 7.5), 10 mM NaCl, 0.01% Tween20, 1 mM DTT, and 1% glycerol, 0.02 uM Pin1-1b-HiFluor488) was then dispensed, and plates were incubated at room temperature for 10 min. The plates were measured on a ViewLux plate reader for fluorescence polarization signal using a 480/20 nM nm excitation filter and 540/25 nM nm S and P emission filters with a 20 second exposure. The %Activity was determined from the corrected fluorescence polarization values. Unlabeled Pin1-1c peptide was used as a control (3.5 mM two-fold serial; 20 uM final concentration) along with a 1x (0.3 uM) and 0x (no-enzyme) Pin1 enzyme control to normalize %Activity of identified inhibitors; 0x enzyme values corresponded to 100%Activity (full inhibition), while 1x Pin1 enzyme values were used to normalize 0%Activity (no inhibition).
# Concentration-response curves were fitted to the signals arising from the resulting fluorescence polarization. The concentration-effect curves were then classified based on curve quality (r2), response magnitude and degree of measured activity, and compounds were subsequently categorized based on their curve class.
# Keywords: Peptidyl prolyl isomerase, Pin1, fluorescence polarization, MLSMR, MLPCN, NIH Roadmap, qHTS, NCGC
# Potency is the fitted concentration of half-maximal effect.
SMILES,"activity, negative = inhibition",Potency
CNC(=O)CN1C(=O)c2cccnc2Sc2ccccc21,8.77% (inactive),
CCN(CC)S(=O)(=O)c1ccc2c(c1)N(CC(=O)NCc1ccccc1)C(=O)CS2,-0.42% (inactive),
C=C1CCN(C(CC(C)C)C(=O)N2CCOCC2)S(=O)(=O)c2ccccc21 (stereo not drawn),11.6% (inactive),
COc1ccc(OC)c(NC(=O)CN2CCCN(Cc3cc(C)ccc3C)S2(=O)=O)c1,-5.1% (inactive),
NC(=O)C1CCN(c2cc(-c3ccc4c(c3)OCCCO4)ncn2)CC1,0.493% (inactive),
N#Cc1ccc(OC2=NS(=O)(=O)c3ccccc32)cc1,-6.79% (inactive),
CCCN(CCC)CCNC(=O)Cn1cnc2sc(C)c(S(=O)(=O)N3CCC(C)CC3)c2c1=O,-1.59% (inactive),
CN1C(=O)c2ccccc2Sc2ccc(NC(=O)Cc3ccc(Cl)cc3)cc21,26.7% (inactive),
COc1ccc(OCc2ccc(-c3nc(C#N)c(N4CCN(c5ccccc5)CC4)o3)o2)cc1,-7.37% (inactive),
Cc1ccc(-c2nnc3c4ccccc4c(C)nn23)cc1NC(=O)c1cccc(Br)c1,-5.3% (inactive),
Cc1cc2n(n1)C(c1cc(C(C)(C)C)c(O)cc1O)Nc1ccccc1-2 (stereo not drawn),5.72% (inactive),
COc1cc(Cl)c(C)cc1Nc1nnc(-n2nc(C)cc2C)c2ccccc12,0.488% (inactive),
CCOc1ccc(NC(=O)C(=O)NCCc2csc3nc(-c4ccccc4F)nn23)cc1,14.9% (inactive),
NC(=O)C1CCN(c2ncc(-c3ccc(Cl)cc3)s2)CC1,6.84% (inactive),
Cc1cc(C(=O)OCC(=O)N2C(C)CCCC2C)c2ccccc2n1 (stereo not drawn),3.11% (inactive),
COc1ccc(CC(=O)N2CC(=O)Nc3ccc(Br)cc3C2c2ccc(F)cc2)cc1OC (stereo not drawn),-0.0112% (inactive),
Cc1cccc2c1-c1sc(C(=O)Nc3ccc(F)cc3F)cc1CO2,-0.856% (inactive),
O=C(CC1Oc2ccc(Cl)cc2NC1=O)NCc1ccccc1 (stereo not drawn),1.66% (inactive),
CCc1cccc(C)c1NS(=O)(=O)c1ccc(-c2cc(C)no2)s1,12.7% (inactive),
COc1cccc(C2c3c(ncn(-c4cccc(Br)c4)c3=N)Oc3ccc4ccccc4c32)c1 (stereo not drawn),14.3% (inactive),
CCc1nnc(SCc2c(F)cccc2Cl)c2cc3sccc3n12,0.246% (inactive),
N#Cc1nc(Nc2cccc(Cl)c2)nc(NC2CCCC2)n1,1.36% (inactive),
O=C(OCC#CCSc1nnc(-c2ccco2)o1)c1ccc(F)cc1,-1.5% (inactive),
CCc1ccc(CNC(=O)C2CCN(c3nn4cc(-c5ccc(F)cc5)nc4s3)CC2)cc1,0.155% (inactive),
COc1ccc(Br)cc1C1C2C=CCC(C)C2C(=O)N1Cc1ccccc1 (stereo not drawn),-1.96% (inactive),
Cc1cc(C)cc(NC(=O)CSc2nc(=O)n(CCN3CCOCC3)c3c2CCC3)c1,-1.89% (inactive),
O=C(COc1ccccc1F)Nc1ccc(C(=O)OCc2cc(=O)n3nc(C4CC4)sc3n2)cc1,-6.29% (inactive),

SMILES,"activity, negative = inhibition",Potency
CN(C(=O)COC(=O)c1cc(-c2ccco2)nc2ccccc12)C1CCS(=O)(=O)C1 (stereo not drawn),,35.5 µM (active)
Cc1ccc(-c2nc(=N)sn2Cc2ccccc2)cc1,0.942% (inactive),
COc1cccc(C2C(C(=O)Nc3ccc(C)cc3C)=C(C)Nc3c(C(=O)Nc4ccccc4)cnn32)c1 (stereo not drawn),11.3% (inactive),
CCOC(=O)c1cccc(NC(=O)Cn2cnc3nc4c(cc3c2=O)CCCC4)c1,-0.357% (inactive),
CC(=O)N1CCCc2ccc(NS(=O)(=O)c3ccc(F)cc3F)cc21,49.4% (inactive),
Cc1ccc(Cn2c(=O)n(-c3ccc(C)cc3)c(=O)c3c2c2cc(C)ccc2n3C)cc1,-5.52% (inactive),
O=c1c2ccccc2nc2sc(Nc3ccc4c(c3)OCO4)nn12,-1.55% (inactive),
COc1cc(OC)c2c(c1C(CCN1CCCCC1)c1ccc(N(C)C)cc1)OC(=O)CC2c1ccc(N(C)C)cc1 (stereo not drawn),4.39% (inactive),
O=C(Cn1c(-c2cccs2)cc2ccccc21)NCCc1ccc(Cl)cc1,1.33% (inactive),
CCCCS(=O)(=O)c1oc(-c2cccs2)nc1S(=O)(=O)c1ccccc1,14.3% (inactive),
Cc1ccc(CNc2ncnc3cc(-c4ccc5c(c4)OCO5)ccc23)o1,62% (inactive),
Cc1c(Cl)cccc1NC(=O)CCS(=O)(=O)c1ccc2c(c1)oc(=O)n2C,0.402% (inactive),
Cc1cc2c(s1)c1cnn(Cc3cc(F)c(Cl)cc3Cl)c(=O)c1n2C,-4% (inactive),
O=C(O)c1ccc2c(c1)N(Cc1ccc(F)cc1)C(=O)c1ccccc1S2=O (stereo not drawn),0.384% (inactive),
CCC(=O)Nc1ccccc1-c1nc2ccccc2n(CC(=O)Nc2ccc(C)c(C)c2)c1=O,-8.24% (inactive),
COc1cccc(NC(=O)c2ccc3nc(CCc4ccccc4)oc3c2)c1,14.7% (inactive),
COCCNC(=O)CSc1nc(-c2ccccc2)[nH]c1-c1ccc(C)cc1,1.52% (inactive),
CCCC(=O)Nc1cc(C(=O)NCc2ccc(OC)cc2)ccc1S(=O)(=O)c1ccc(Cl)cc1,8.08% (inactive),
CC(=O)N1c2ccccc2CC1C(=O)N1CCN(c2ccc(F)cc2)CC1 (stereo not drawn),-8.41% (inactive),
CC(=O)Nc1ccc(S(=O)(=O)N2N=NC3C2C2CC4C3(CN(C(=O)OC(C)(C)C)S4(=O)=O)O2)cc1 (stereo not drawn),1.34% (inactive),
COc1ccc(C2Nc3ccccc3C(=O)N2Cc2ccco2)cc1COc1cccc(NC(C)=O)c1 (stereo not drawn),47.2% (inactive),
COc1ccccc1CNC(=O)c1ccc(NC(=O)N2CC(C)Sc3ccccc32)cc1 (stereo not drawn),7.05% (inactive),
COc1cc(C(=O)N2CCN(c3ccc(Nc4ccc(C)cc4)nn3)CC2)cc(OC)c1OC,10.4% (inactive),
CCOC(=O)c1c(N)n(-c2cccc(C)c2C)c2nc3ccccc3nc12,2.25% (inactive),
COc1ccc(Cn2ccn(CC(=O)Nc3cc(C)ccc3C)c(=O)c2=O)cc1,0.673% (inactive),
CCOC(=O)C1CCN(C(=O)CSc2c3c(nc4ccc(Cl)cc24)CCCC3)CC1,-0.165% (inactive),
